Screens (PubChem)
DRD3 antagonist = antagonists of human D3 dopamine receptor. 360,000 compounds, 2.5% hits. max response, negative = inhibition, %. P35462. D3R cells, DiscoveRx beta-arrestin luminescence, antagonist mode; active compounds read low. AID 652054; in the data active = max response below about -50%; inconclusive = no clear call, values can overlap the other calls
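Cells plated overnight at 1500 cells/well, then exposed to library compounds with dopamine controls for 90 minutes at 37 degrees C. DiscoveRx reagent added for 30–60 minutes at room temperature; luminescence read, quantitative HTS format.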
D1 agonist = activates the human D1 dopamine receptor; HEK293 T-REx D1 cells, calcium flux, agonist mode; activation, % at 2 µM; 360,000 compounds, 1% hits; AID 504660; in the data active = activation above about 30%
Target sequence (P21728 whole entry, looked up): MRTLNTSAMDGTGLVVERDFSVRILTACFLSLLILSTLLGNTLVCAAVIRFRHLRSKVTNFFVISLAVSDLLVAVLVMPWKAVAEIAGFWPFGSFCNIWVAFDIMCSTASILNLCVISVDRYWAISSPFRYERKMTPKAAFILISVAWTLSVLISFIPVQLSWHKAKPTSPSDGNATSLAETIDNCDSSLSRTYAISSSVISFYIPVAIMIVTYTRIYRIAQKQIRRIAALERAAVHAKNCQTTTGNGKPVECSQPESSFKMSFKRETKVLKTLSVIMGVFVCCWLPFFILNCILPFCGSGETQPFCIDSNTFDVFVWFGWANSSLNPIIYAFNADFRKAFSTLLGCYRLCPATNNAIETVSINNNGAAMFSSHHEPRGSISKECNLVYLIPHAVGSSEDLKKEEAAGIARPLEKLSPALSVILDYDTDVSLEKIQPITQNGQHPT
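Tetracycline-induced HEK293 TREx D1 cells, force-coupled to calcium signalling, were dye-loaded with a no-wash calcium kit. Compound was pin-added after a 10 s baseline. Fluorescence was read kinetically at 1 cycle/s for 180 s, with calcium rises flagged as agonism.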
D3 ag = agonists of human D3 dopamine receptor | P35462 | D3R DiscoveRx beta-arrestin cells, luminescence, 90 min | max activation, % | 410,000 compounds, 0.58% hits | AID 652048; in the data active = max activation above about 30%
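Cells at 1500/well, incubated overnight, then treated with pinned compounds (dopamine as control) for 90 min at 37 degrees C. DiscoveRx reagent added for 30 - 60 minutes at room temperature; luminescence read.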
D1 PAM = human D1 dopamine receptor positive modulation; HEK293 TREx D1 cells, calcium flux, dopamine EC20 potentiation; potentiation, % at 10 µM; 360,000 compounds, 0.036% hits; in the data active = potentiation above about 30%
D1 antag = blocks dopamine activation of the human D1 receptor | P21728 | HEK293 TREx D1 cells, calcium flux, dopamine EC80; active compounds read low | activity change, negative = inhibition, % at 10 µM | 360,000 compounds, 3.2% hits; in the data active = activity change below about -30%
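Compound effects on dopamine-evoked calcium signalling were measured in tetracycline-induced HEK293 Trex D1 cells. Dopamine at EC80 followed a 180 s compound pre-read, and fluorescence was tracked kinetically for 180 s more.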
Large screens that a line does not name were inactive; ! = repeats disagree. Rows were chosen to be rich in hits. Some 6% of all compounds tested hit in one or more screens of this group.

Cc1ccc(SC[C@H](c2ccccc2)N2CCN(CC(C)C)CCC2=O)cc1	DRD3 antagonist -88.8
COc1ccc(NC(=O)Cn2cc(C(=O)c3ccc(C)c(C)c3)c(=O)c3cc(OC)ccc32)cc1	none (no result: DRD3 antagonist)
Cn1c(=O)oc2cc(S(=O)(=O)N3CCCC(C(=O)N4CCN(c5ccc(Cl)cc5)CC4)C3)ccc21 (stereo not drawn)	D1 antag -34 (no result: DRD3 antagonist)
Nn1c(SCC(=O)N2CCc3ccccc3C2)nnc1-c1cccs1	none
CCOC(=O)C1CCCN(CCC(=O)Nc2ccc(C)cc2)C1 (stereo not drawn)	DRD3 antagonist -71
O=C(Nc1nnc(N2CCCCCC2)s1)c1cc(-c2ccc(Br)cc2)on1	D1 antag -47.6
CCCCN1C(=O)/C(=C/C=C2/CC(C)(C)CN2C)SC1=S	D1 agonist 128.3
CCO[C@@H]1O[C@H](C(COCc2ccccc2)OCc2ccccc2)[C@H](OCc2ccccc2)[C@H]1O (stereo partly drawn)	none (no result: DRD3 antagonist, D1 agonist, D1 PAM, D1 antag)
CC(C(=O)O)c1cccc(Oc2ccccc2)c1 (stereo not drawn)	DRD3 antagonist -62 (no result: D1 agonist, D1 PAM, D1 antag)
Cc1ccc(S(=O)(=O)N2CCN(CC(=O)Nc3ccnn3C3CCCC3)CC2)cc1	D1 antag -37
CC1=NN(C(=O)c2ccc(Cn3cc([N+](=O)[O-])cn3)cc2)C(O)(C(F)(F)F)C1 (stereo not drawn)	D1 agonist 42
Cc1nnc(N2C(=O)C(O)=C(C(=O)c3ccco3)C2c2ccc(C(C)(C)C)cc2)s1 (stereo not drawn)	DRD3 antagonist -83.1
COc1ccc(C(=O)OC2=C(C(=O)c3ccccc3)N(C)S(=O)(=O)c3ccccc32)cc1OC	none (no result: DRD3 antagonist)
Oc1ccc(/C=N/n2c(-c3ccco3)csc2=Nc2cccnc2)c(O)c1	none
CCc1ccccc1NC(=O)Cn1nc2c3cc(F)ccc3n(Cc3cccc(C)c3)cc-2c1=O	none (no result: DRD3 antagonist)
CC(=O)c1ccc(NC(=S)N2CCN(c3cccc(Cl)c3)CC2)cc1	none (no result: D1 antag)
COc1ccc(CCNC(=O)CCn2c(=O)c3ccccc3n(Cc3ccccc3C)c2=O)cc1OC	none (no result: DRD3 antagonist)
COc1ccc(CN=C2NN=C(c3ccc(Cl)cc3)CS2)cc1	none
COc1ccc(OCC2NCCc3cc(OC)c(OC)cc32)cc1 (stereo not drawn)	none
CCCOc1ccc(C(=O)NCCO)cc1	none (no result: D1 antag)
COc1ccc(N(CC(=O)NCc2ccccc2Cl)S(=O)(=O)c2c(C)[nH]c(=O)[nH]c2=O)cc1	none (no result: DRD3 antagonist)
CCCCNc1c(-c2cccc(SC(C)CC)c2)nc2ccc(Cl)cn12 (stereo not drawn)	none (no result: D1 agonist, D1 PAM, D1 antag)
CC(C)CN1CCC(=O)N([C@H](CSc2ccc(Br)cc2)c2ccccc2)CC1	D1 antag -44.3
O=C(CCn1cnc2ccccc21)N=Nc1c(O)[nH]c2ccccc12	D1 antag -77
COc1ccc(C(=O)NCCNC(C)=O)cc1S(=O)(=O)NCc1ccc(Cl)cc1	DRD3 antagonist inconclusive
COc1ccc(C2/C=C\CN(C(=O)C3CCCC3)CC(=O)N2Cc2ccc(F)cc2)cc1 (stereo not drawn)	D1 antag -34
Cc1ccc(NC(=O)CCS(=O)(=O)c2ccc(Br)s2)cc1	D1 antag -52.7
O=C(CSc1ccc(-c2ccc(F)cc2)nn1)N1CCCc2ccccc21	none
Cc1cccc(NC(=O)C(C)C(=O)c2ccccc2)c1 (stereo not drawn)	none
O=C(O)C(=O)/C(=C\c1cccc2ccccc12)c1ccc2ccccc2n1	D1 agonist 31.3
CCOC(=O)c1ccc(N2C(=O)c3n[nH]c(-c4ccco4)c3C2c2cccc(O)c2)cc1 (stereo not drawn)	none (no result: DRD3 antagonist)
COC(=O)c1ccsc1NC(=O)CS(=O)(=O)c1ccccc1	DRD3 antagonist -102
CCOc1ccc2nc(NC(=O)CS(=O)(=O)c3ccc(Cl)cc3)sc2c1	none (no result: DRD3 antagonist, D1 antag)
O=C(CSc1nc(-c2ccccc2)ns1)N1CCOCC1	none
Cc1ccc(CCNC(=O)CCN2N=C(c3ccc(C)cc3)CCC2=O)cc1	none (no result: DRD3 antagonist)
COc1ccc(NS(=O)(=O)c2ccc(NS(=O)(=O)c3ccc4c(c3)OCCO4)cc2)cc1	none (no result: DRD3 antagonist)
CC1C(=O)N2CCCc3cc(NC(=O)C(=O)NCCc4ccccc4)cc1c32 (stereo not drawn)	D1 antag -35
CC(C)C(=O)C1=Cc2cccc([N+](=O)[O-])c2OC1N1CCOCC1 (stereo not drawn)	DRD3 antagonist -54, D1 antag -36
CS(=O)(=O)/C=C/c1nc(Nc2cc(F)cc(F)c2)c2ncn(CC(F)F)c2n1	none (no result: DRD3 antagonist, D3 ag)
CCCCCCCCNC(C)C(O)c1ccc(SC(C)C)cc1 (stereo not drawn)	DRD3 antagonist inconclusive, D1 agonist 50
CCCCNc1nc2ccccc2n1CC(=O)N1CCc2ccccc2C1	DRD3 antagonist -76
CC(=O)N1CCN(c2ccc(NC(=O)c3ccc(C(C)(C)C)cc3)cc2)CC1	DRD3 antagonist -89
Cc1ccc(N2CCN(C(=O)NC3CCCCC3)CC2)c(C)c1	none
CCOCCCNC(=O)Cn1nc(C)n2c(cc3cc(C)ccc32)c1=O	none (no result: DRD3 antagonist)
Cc1ccccc1-c1noc(-c2ccc(NCc3ccco3)c([N+](=O)[O-])c2)n1	none (no result: DRD3 antagonist)
CC(=O)Nc1ccc(Sc2ccccc2C(=O)Nc2ccc(F)cc2)cn1	D1 agonist 46
CCOC(=O)c1ccc(NC(=O)NCc2ccccc2)cc1	none
CCOc1ccc(Nc2ccc([N+](=O)[O-])c3nonc23)cc1	DRD3 antagonist -67.2
CCNc1nc(SCC(N)=O)nc2sc3c(c12)CCN(C)C3	D1 agonist 33
CCOc1ccccc1N1CCN(CC(O)COC2CCCc3ccccc32)CC1 (stereo not drawn)	DRD3 antagonist -89
O=C(C1CCN(Cc2ccccc2)CC1)N1CCN(C/C=C/c2ccccc2)CC1	DRD3 antagonist -54
CCOC(=O)CC1(NC(=O)c2cc(COc3ccc(F)c(F)c3)on2)CCCCC1	D1 agonist 31
Cc1ccccc1NC(=O)N1C2CCC1CC(O)(c1cccnc1)C2 (stereo not drawn)	D1 antag -34
N#Cc1c(-c2ccccc2)cc(C2CC2)nc1SCC(=O)c1cccs1	D1 agonist 32
Cc1cc(C(=O)C(=O)Nc2nncs2)c(C)n1-c1ccc(Cl)cc1	none (no result: DRD3 antagonist)
COc1ccc(S(=O)(=O)N2CCN(Cc3cccc(Cl)c3)CC2)cc1	DRD3 antagonist inconclusive, D1 antag -39
O=C(/C=C/c1cccc2ccccc12)c1ccncc1	none
CCOc1ccc(NC(=O)Cn2nc(SC)c(S(=O)(=O)c3ccccc3)c2N)cc1	none (no result: DRD3 antagonist)
CC[C@H](C)[C@H]1CNC(=S)N1CC1CCN(CCCC2CCCC2)CC1	DRD3 antagonist -78 (no result: D1 agonist, D1 PAM, D1 antag)
Cc1ccc(C)c(N2CCN(C(=S)Nc3ccc4nc(N5CCN(C)CC5)cc(C)c4c3)CC2)c1	DRD3 antagonist inconclusive, D1 antag -60.7
CCc1cccc(C)c1NC(=O)c1cn2c3c(ccc(Cl)c3c1=O)OC(C)C2 (stereo not drawn)	none (no result: DRD3 antagonist)
